# Results filed as inconclusive are left out. Activity calls are given as the source filed them. How the source made its calls: active means hit-call score of the fitted dose curve at least 0.9, where 1 is the maximum; inconclusive means response in the unintended direction; inactive means score below 0.9.
# Biological target: sheep Cyclooxygenase-2 (Cox2), PTGS2 (gene 443460) (UniProt P79208)
# Test: NVS_ENZ_oCOX2: NovaScreen (NVS) Enzymatic Assay for sheep Cyclooxygenase-2 (Cox2) (AID 2283231)
# Experimental: NVS_ENZ_oCOX2 is a biochemical, single-readout assay that uses extracted gene-proteins from Ovine placenta in a tissue-based cell-free assay. Measurements were taken 0.66 hour after chemical dosing in a 96-well plate.NVS_ENZ_oCOX2 is one of one assay component(s) measured or calculated from the NVS_ENZ_oCOX2 assay. It is designed to make measurements of enzyme activity, a form of enzyme reporter, as detected with absorbance signals by Colorimetric technology.Data from the assay component NVS_ENZ_oCOX2 was analyzed into 1 assay endpoint. This assay endpoint, NVS_ENZ_oCOX2, was analyzed in the positive analysis fitting direction relative to DMSO as the negative control and baseline of activity. Using a type of enzyme reporter, loss-of-signal activity can be used to understand changes in the enzymatic activity as they relate to the gene PTGS2. Furthermore, this assay endpoint can be referred to as a primary readout, because this assay has produced multiple assay endpoints where this one serves a enzymatic activity function. To generalize the intended target to other relatable targets, this assay endpoint is annotated to the oxidoreductase intended target family, where the subfamily is cyclooxygenase.
# Binding assays used specific radioligands (tritiated, iodinated) with non-radioactive competitive displacement ligands in agonist or antagonist protocols (as indicated) and various reference compounds and inhibitors to titrate specific binding to receptors and transporters. Most enzyme assays (CYPs, kinases, phosphatases, proteases, HDACs) used recombinant protein and specific substrates (fluorescence mostly, some colorimetric and radioactive) and inhibitors, followed by a biochemical separation of substrate and product. All assays for the biochemical HTS were initially run in duplicate at a single concentration (10 uM for CYP450 assays and 25 uM for all others). Assay-chemical combinations meeting a pre-defined threshold (e.g., 30% inhibition and other criteria defined below) were then run in singleton concentration-response format with maximum concentration of 20 uM for CYPs and 50 uM for all others. Each assay was run with positive and negative controls, and concurrent controls on every plate. The follow-up (secondary) screen tested active chemical-pairs in concentration series, as well as a few additional assays not tested in the primary screen, some selected negative inactives, and several cases re-run in the concentration series for confirmatory purposes.
# sheep Cyclooxygenase-2 (Cox2), PTGS2 (gene 443460), sequence (P79208 whole entry, looked up): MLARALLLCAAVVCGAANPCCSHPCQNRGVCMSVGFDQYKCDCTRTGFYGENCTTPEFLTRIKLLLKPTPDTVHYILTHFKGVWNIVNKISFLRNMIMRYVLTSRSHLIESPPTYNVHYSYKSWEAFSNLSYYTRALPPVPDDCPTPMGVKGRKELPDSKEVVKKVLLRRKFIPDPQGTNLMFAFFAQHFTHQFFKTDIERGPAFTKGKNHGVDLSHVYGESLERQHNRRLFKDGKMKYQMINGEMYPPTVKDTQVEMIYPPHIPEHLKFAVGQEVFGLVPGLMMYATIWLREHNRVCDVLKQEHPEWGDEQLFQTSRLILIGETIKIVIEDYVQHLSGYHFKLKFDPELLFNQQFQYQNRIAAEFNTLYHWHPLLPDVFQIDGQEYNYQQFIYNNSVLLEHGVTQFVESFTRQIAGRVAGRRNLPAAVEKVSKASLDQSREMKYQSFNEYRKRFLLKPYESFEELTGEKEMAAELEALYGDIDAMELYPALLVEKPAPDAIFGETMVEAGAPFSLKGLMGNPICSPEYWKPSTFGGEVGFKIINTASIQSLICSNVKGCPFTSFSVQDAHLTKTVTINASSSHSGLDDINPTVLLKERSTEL
Compound,AC50,outcome
CCOc1cccc(-n2cc(C(=O)N3CCN(c4cc(C(=O)O)c5ccccc5c4)CC3)nc2-c2ccc(C)cc2)c1,6.87 µM (active),
CC(=O)c1ccc2c(c1)[C@H](NC(=O)c1ccc(F)cc1)[C@@H](O)C(C)(C)O2,11.3 µM (active),
C[C@](N)(Cc1ccc(O)c(O)c1)C(=O)O,6.83 µM (active),
CCCCCCc1ccc(O)cc1O,11 µM (active),
Cc1ccc(C)c(O)c1,,inactive
CC(C)c1cccc(C(C)C)c1N1C(=O)c2ccc(O)cc2C1=O,4.32 µM (active),
COc1ccc(-n2nc(C(F)F)cc2-c2ccc(S(C)=O)cc2)cc1 (stereo unspecified),0.478 µM (active),
O=C(OC[C@H]1O[C@@H](OC(=O)c2cc(O)c(O)c(OC(=O)c3cc(O)c(O)c(O)c3)c2)[C@H](OC(=O)c2cc(O)c(O)c(OC(=O)c3cc(O)c(O)c(O)c3)c2)[C@@H](OC(=O)c2cc(O)c(O)c(OC(=O)c3cc(O)c(O)c(O)c3)c2)[C@@H]1OC(=O)c1cc(O)c(O)c(OC(=O)c2cc(O)c(O)c(O)c2)c1)c1cc(O)c(O)c(OC(=O)c2cc(O)c(O)c(O)c2)c1,2.87 µM (active),
CC(C)=CCC/C(C)=C\CO,4.26 µM (active),
CC[C@H](C)C(=O)O[C@H]1C[C@@H](C)C=C2C=C[C@H](C)[C@H](CC[C@@H]3C[C@@H](O)CC(=O)O3)[C@H]21,8.83 µM (active),
CCOC(=O)c1ccc(C2CCC(NC[C@H](O)COc3ccc(O)c(NS(C)(=O)=O)c3)CC2)cc1 (stereo partly specified),8.48 µM (active),
